The list is not random: actives were taken first. Their share in the collection is about 10%.
VP16 counter – VP16 counterscreen qHTS for inhibitors of ROR gamma transcriptional activity. Potency, µM (doses to about 53.6 µM), without a hit: top-dose activity, negative = inhibition, usual class: inhibitors. Drosophila S2 Gal4-VP16 UAS-luciferase, luminescence, 20 h. actives 3.5% (n = 310,000);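 also: Gal4-VP16 expression switched on by copper sulfate through the metallothionein promoter; % is scaled to controls: 0 for no effect and ±100 for the full control effect; nearly all actives have a fitted effect of over 50% in size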
RORg inh – qHTS for inhibitors of ROR gamma transcriptional activity; Drosophila S2 Gal4-RORgamma UAS-luciferase reporter, 20 h; actives 5.4% (n = 310,000); Nuclear receptor ROR-gamma (Mus musculus), P51450; Potency, µM (doses to about 53.6 µM), for the others: at the top dose activity change, negative = inhibition, usual class: inhibitors; also: % is scaled to controls: 0 for no effect and ±100 for the full control effect; nearly all actives have a fitted effect of over 60% in size
Target sequence (P51450 whole entry, looked up, the tested form may be a part): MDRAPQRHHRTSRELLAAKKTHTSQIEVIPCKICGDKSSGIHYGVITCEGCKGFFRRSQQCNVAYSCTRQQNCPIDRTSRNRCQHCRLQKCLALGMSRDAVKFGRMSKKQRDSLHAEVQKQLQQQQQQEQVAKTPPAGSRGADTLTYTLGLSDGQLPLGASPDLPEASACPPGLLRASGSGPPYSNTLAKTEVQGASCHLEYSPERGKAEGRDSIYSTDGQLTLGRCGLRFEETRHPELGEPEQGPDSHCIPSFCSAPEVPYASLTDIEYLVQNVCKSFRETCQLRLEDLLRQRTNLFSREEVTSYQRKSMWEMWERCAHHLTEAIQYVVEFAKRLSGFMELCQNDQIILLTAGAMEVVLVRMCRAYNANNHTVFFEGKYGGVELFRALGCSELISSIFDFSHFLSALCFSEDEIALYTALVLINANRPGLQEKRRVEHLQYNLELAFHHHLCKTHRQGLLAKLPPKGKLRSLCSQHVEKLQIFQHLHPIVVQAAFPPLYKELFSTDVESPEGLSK
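Stably transfected Drosophila Schneider cells are the test system, with ROR gamma fused to Gal4 and luciferase under UAS control; luminescence is read after 20 hr of 700 uM copper sulfate induction at ambient temperature.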
SW480 rereplic – A quantitative high throughput screen for small molecules that induce DNA re-replication in SW480 colon adenocarcinoma cells | SW480 DNA re-replication, Hoechst DNA content imaging, 48 h | Potency, µM (doses to about 46.1 µM), without a hit: at the top dose re-replication activation, actives largely listed as activators | actives 1.8% (n = 340,000); also: % of control where 0% means no effect; nearly all actives have a fitted effect of over 55% in size
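SW480 cells exposed to compounds for 48 hr at 37 C, 5% CO2, then Hoechst-stained 40 min. Nuclear DNA content imaged by fluorescence scanning (405 nm excitation, 500-530 nm emission); re-replication scored as increased high-intensity nuclei.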
ELG1 repair inh – qHTS screen for small molecules that inhibit ELG1-dependent DNA repair in human embryonic kidney (HEK293T) cells expressing luciferase-tagged ELG1. HEK293T ELG1-luciferase reporter, luminescence, 16 h; DNA damage induced by 5-fluorouridine. Potency, µM (doses to about 46.1 µM), for the others: at the top dose activity change, negative = inhibition, hits mostly inhibitors. actives 2.3% (n = 330,000); also: % is scaled to controls: 0 for no effect and ±100 for the full control effect; nearly all actives have a fitted effect of over 55% in size
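Step one: seed 2,000 cells per well. Step two: pin-transfer compound or DMSO alongside 5-fluorouridine. Step three: incubate 16 hr, 37 °C, 5% CO2. Step four: add ONE-Glo, wait 30 min, read luminescence.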
MCF10A rerep – A quantitative high throughput screen for small molecules that induce DNA re-replication in MCF 10a normal breast cells; MCF 10A DNA re-replication, Hoechst nuclear intensity, 48 h; Potency, µM (doses to about 46.1 µM), for the others: at the highest dose activity, positive = re-replication, actives largely listed as activators; actives 2.9% (n = 350,000); AID 624296, 2012; also: % of control where 0% means no effect; nearly all actives have a fitted effect of over 50% in size
The depositor's hits bear a star; ? = inconclusive; · = no result given; [ ] = another dose, or the depositor's remark. Calls follow the shape of the dose curve; as a rule, active = well fitted curve in the direction sought with a large enough effect; inconclusive = small, poorly fitted or top-dose-only effect, or another doubt; inactive = no such curve, though single readings can be large; an effect the other way counts as inactive or inconclusive. Potency is read from the fitted curve at half-maximal effect.

SMILES	VP16 counter	RORg inh	SW480 rereplic	ELG1 repair inh	MCF10A rerep
CCc1ccc(Cc2cnc(NC(=O)C3=NCCN3)s2)cc1	?	7.1µM*	0%	?	0%
CCOC(=O)c1c(NC(=O)CSc2nc3cc(Cl)ccc3c(=O)n2Cc2ccco2)sc(C(=O)N(C)C)c1C	-14%	-39%	9%	3.3µM*	?
CC1C(=O)CC(c2ccccc2)N(C)C1c1ccccc1 (centres undefined)	3%	-31%	0%	-2%	26µM*
CCCn1c(=N)c(C(=O)NCC2CCCO2)cc2c(=O)n3cccc(C)c3nc21 (centres undefined)	-2%	-9%[10 µM]	?	-3%	12µM*
O=C1C2C3C=CC(C4CC34)C2C(=O)N1/N=C/c1ccc(-c2ccc([N+](=O)[O-])cc2)o1 (centres undefined)	-12%	0%	?	-13%	-10%
CCOC(=O)N1CCC(NC(=O)c2ccc3c(c2)N=C(C)c2c(C)ccc(C)c2S3)CC1	0%	?	7.3µM*	?	23%
CSc1ccc(CC(=O)N2CCC(n3nccc3NC(=O)C3CC3)CC2)cc1	25%	-1%	-7%	?	-3%
Cc1ccc(NC(=O)/C(=C\c2cccnc2)NC(=O)c2ccco2)cc1	-5%	16%	-3%	-1%	0%
C[C@H]1C=C(C(=O)N2CCN(Cc3ccc4c(c3)OCO4)CC2)O[C@@H](OCc2ccc(CO)cc2)C1	-13%	13%	-31%[9.22 µM]	?	17%
O=C(O)c1csc(N/N=C/c2ccc(Br)cc2)n1	5µM*	2.5µM*	5%	?	-15%
Nc1c(C(=O)c2ccccc2)sc2nsc(SCCN3CCCC3)c12	26%	?	?	?	21µM*
O=c1c2ccccc2[nH]c(=S)n1CCCN1CCN(c2ccccc2F)CC1	8.9µM*	3.5µM*	?	-9%	?
CC(=O)OCC1OC(OC2C[C@]3(C)C(CC(O)C4C([C@](C)(CCC=C(C)C)OC5OC(CO)C(O)C(O)C5O)CC[C@]43C)[C@@]3(C)CCC(O)C(C)(C)C23)C(O[C@@H]2OC(C)C(O)C(O)C2O)C(O)C1O (some centres undefined)	·	·	-8%	14%	0.52µM*
CC1CC2C3CCC4=CC(=O)C=C[C@]4(C)[C@@]3(Cl)C(O)C[C@]2(C)C1(OC(=O)c1ccco1)C(=O)CCl (some centres undefined)	2%	16µM*	·	·	·
COc1cc2c(cc1OC)CN(C(=O)c1cc(S(=O)(=O)N3CCOCC3)c(Cl)cc1Cl)CC2	4%	31%	?	-28%	7%
CCC(C)(C)C1CCc2[nH]nc(C(=O)NCCCNC(=O)OC(C)(C)C)c2C1 (centres undefined)	·	·	6%	?	25%
O=C1CN(C(=O)c2ccccc2)C(c2ccccc2)c2cc(F)ccc2N1 (centres undefined)	16%	22%	-7%	13%	2%
O=c1[nH]c2ccccc2nc1-c1c[nH]c2ccccc12	-6%	1%	0.73µM*	?	25%
Cn1c(SCC(=O)Nc2ccc3c(c2)n(C)c(=O)n3C)nnc1-c1ccncc1	-6%	-14%	-2%	?	8%
CS(=O)(=O)c1ccc(-c2nnc(NC(=O)c3ccc(S(=O)(=O)N4CCCC4)cc3)o2)cc1	·	·	-5%	6%	12%
O=C(COc1ccc(Cl)cc1)NNC(=O)c1ccccn1	?	10µM*	12%	-13%	21%
CCN(CCn1cccn1)C(=O)CCc1nnc(C2(c3ccc(Cl)cc3)CCC2)o1	?	11%	-3%	?	-10%
COc1cccc(Nc2nc(NCCO)c3ccccc3n2)c1	?	?	?	16µM*	?
CN(C)c1ccc(N2C(=NC(=O)c3ccccc3)SC3CS(=O)(=O)CC32)cc1 (centres undefined)	2%	4%	-5%	10%	4%
COc1ccc(C(=O)NCC(c2ccco2)N2CCc3ccccc32)cc1 (centres undefined)	·	·	?	27%	5.8µM*
SMILES	VP16 counter	RORg inh	SW480 rereplic	ELG1 repair inh	MCF10A rerep
Nc1c(C(O)(C(F)(F)F)C(F)(F)F)cc(C(O)(C(F)(F)F)C(F)(F)F)c2ccccc12	?	?	28%	?	18µM*
COc1ccc(-c2sc3ccc(N4CCOCC4)cc3c2C#CCO)cc1	·	·	?	5.2µM*	12µM*
COc1cc(C(=O)Nc2ccc(C)cc2)c2ccccc2n1	-7%	-18%	21µM*	22%	5.8µM*
Cc1ccc(-c2ccc(C(=O)O)c(C)n2)cc1	1%	4%	2.3µM*	-1%	-47%
COC(=O)Cc1ccc(N(Cc2ccccc2F)S(=O)(=O)c2ccc(C)cc2)cc1	?	?	?	1%	1%
CCC(CC)c1nnc(NC(=O)c2ccc3ccccc3n2)s1	10µM*	3.5µM*	-8%[9.22 µM]	?	?
CC(C)OC(=O)C1=C(N)N2C(=O)CSC2=C(C(=O)OC(C)C)C1	-5%	10µM*	0%	0%	17%
Cc1ccc(Cl)cc1N1CCN(C(=O)Cn2ccc3ccccc3c2=O)CC1	9%	32%	-3%	?	?
CN(C(=O)CN1C(=O)S/C(=C\c2ccccc2Cl)C1=O)C1CCS(=O)(=O)C1 (centres undefined)	-6%	0%	?	?	-1%
CNC(=S)NCCC(c1ccccc1)c1ccccc1	?	7.1µM*	-12%	?	-7%
CCC(=O)Nc1ccc(/C(C)=N/NC(=O)c2c(-c3ccccc3Cl)noc2C)cc1	-21%	3%	-5%	-16%	5%
COc1ccc(CN(Cc2cc3cc4c(cc3[nH]c2=O)OCO4)C(=O)NC2CCCCC2)cc1	-6%	25%	10%	16µM*	7%
CC[C@]12c3[nH]c4ccc(OC)cc4c3CCN1C(=O)C(CC(=O)NCCCN(C)C)C[C@@H]2C(=O)N1CCN(C(=O)c2ccco2)CC1 (some centres undefined)	·	·	?	27%	?
CCOC(=O)C1CCN(C(=O)CC(C)c2ccccc2)CC1 (centres undefined)	12%	-8%	2%	·	29%
Cc1ccc(C)c(-n2c(-c3cccnc3)n[nH]c2=S)c1	-7%[10 µM]	10µM*	-6%	0%	23%
N#CC1=C(N)NC(SCC(=O)Nc2ccc(Br)cc2)=C(C#N)C12CCCCC2	-13%	37%	10%	23µM*	?
Cc1ccc(-n2c(Cc3ccccc3)n[nH]c2=S)c(C)c1	?	1.6µM*	1%	-7%	17%
COc1ccc(NC2CC(=O)N(CCc3ccccc3)C2=O)cc1 (centres undefined)	-12%	?	-2%	10%	1%
